Experimental data taken from PubChem BioAssay AID1159580 (chemical genetic matrix, 2015).
Where “and” joins values, the source holds several entries; their conditions need not be identical. Identical values can stand only once. The campaign covered roughly 5,500 compounds. About 2,000 (36%) were called active. Another 18% or so got no clear call; they are omitted. Cut-off read from the data, not from the text of the source: active = normalized growth mostly below about 0.91 (no sharp cut-off); inconclusive = no clear call, values can overlap the other calls; inactive = mostly above about 0.92. This is one part of the list. Where a structure was tested more than once in an assay, its records may differ in their call.

Assay: chemical genetic growth profiling, strain panel (AID 1159580);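 note: tested at 20 µM; growth read once vehicle control cultures reached saturation at 30 °C; 1 = growth at the plate median or of vehicle wells; lower values mean less growth of the strain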
Settings: growth OD

Measured: normalized growth

C/C=C/CC(C)C(O)C1C(=O)NC(CC)C(=O)N(C)CC(=O)N(C)C(CC(C)C)C(=O)NC(C(C)C)C(=O)N(C)C(CC(C)C)C(=O)NC(C)C(=O)NC(C)C(=O)N(C)C(CC(C)C)C(=O)N(C)C(CC(C)C)C(=O)N(C)C(C(C)C)C(=O)N1C (stereo unspecified)
active: S. cerevisiae deletion strains, locus YKR001C, strain vps1, stronger effect = lower value 0.619 | S. cerevisiae deletion strains, locus YLR039C, strain RIC1, stronger effect = lower value 0.621 | S. cerevisiae deletion strains, locus YLR262C, strain YPT6 (second series), stronger effect = lower value 0.573 | S. cerevisiae deletion strains, locus YLR262C, strain YPT6, stronger effect = lower value 0.509 | S. cerevisiae deletion strains, locus YLR342W, strain FKS1 (second series), stronger effect = lower value 0.173 | S. cerevisiae deletion strains, locus YLR342W, strain FKS1, stronger effect = lower value 0.247 | S. cerevisiae deletion strains, locus YMR231W, strain pep5, stronger effect = lower value 0.404
inactive: S. cerevisiae deletion strains, locus YJR075W, strain HOC1, stronger effect = lower value 0.978 | S. cerevisiae deletion strains, locus YKL009W, strain mrt4, stronger effect = lower value 1.01 | S. cerevisiae deletion strains, locus YKL068W, stronger effect = lower value 1 | S. cerevisiae deletion strains, locus YKL085W, strain MDH1 (second series), stronger effect = lower value 0.984 | S. cerevisiae deletion strains, locus YKL085W, strain MDH1, stronger effect = lower value 0.984 | S. cerevisiae deletion strains, locus YKL160W, strain elf1, stronger effect = lower value 1.04 | S. cerevisiae deletion strains, locus YKL190W, strain CNB1, stronger effect = lower value 0.999 | S. cerevisiae deletion strains, locus YKR026C, strain gcn3, stronger effect = lower value 1.01 | S. cerevisiae deletion strains, locus YKR091W, strain srl3, stronger effect = lower value 1.02 | S. cerevisiae deletion strains, locus YLL001W, strain dnm1, stronger effect = lower value 1.02 | S. cerevisiae deletion strains, locus YLL026W, stronger effect = lower value 1.01 | S. cerevisiae deletion strains, locus YLL041C, strain sdh2, stronger effect = lower value 1.02 | S. cerevisiae deletion strains, locus YLR027C, strain aat2, stronger effect = lower value 1.02 | S. cerevisiae deletion strains, locus YLR058C, strain SHM2, stronger effect = lower value 1.01 | S. cerevisiae deletion strains, locus YLR102C, strain apc9, stronger effect = lower value 1.01 | S. cerevisiae deletion strains, locus YLR113W, strain HOG1, stronger effect = lower value 0.986 | S. cerevisiae deletion strains, locus YLR221C, strain rsa3, stronger effect = lower value 1.02 | S. cerevisiae deletion strains, locus YLR258W, strain gsy2, stronger effect = lower value 1.01 | S. cerevisiae deletion strains, locus YLR268W, strain sec22, stronger effect = lower value 1.01 | S. cerevisiae deletion strains, locus YLR320W, strain mms22, stronger effect = lower value 1.01 | S. cerevisiae deletion strains, locus YLR330W, strain CHS5, stronger effect = lower value 1.01 | S. cerevisiae deletion strains, locus YLR357W, strain rsc2, stronger effect = lower value 0.978 | S. cerevisiae deletion strains, locus YLR370C, strain arc18, stronger effect = lower value 1.01 | S. cerevisiae deletion strains, locus YLR371W, strain rom2, stronger effect = lower value 1.03 | S. cerevisiae deletion strains, locus YLR384C, strain iki3, stronger effect = lower value 1.01 | S. cerevisiae deletion strains, locus YLR418C, strain cdc73, stronger effect = lower value 0.925 | S. cerevisiae deletion strains, locus YML016C, strain PPZ1, stronger effect = lower value 1.02 | S. cerevisiae deletion strains, locus YML032C, strain rad52, stronger effect = lower value 1.04 | S. cerevisiae deletion strains, locus YML120C, strain ndi1, stronger effect = lower value 1.02 | S. cerevisiae deletion strains, locus YML124C, strain tub3, stronger effect = lower value 1.03 | S. cerevisiae deletion strains, locus YMR058W, strain fet3, stronger effect = lower value 1.02 | S. cerevisiae deletion strains, locus YMR078C, strain ctf18, stronger effect = lower value 1.01 | S. cerevisiae deletion strains, locus YMR125W, strain sto1, stronger effect = lower value 0.915 | S. cerevisiae deletion strains, locus YMR129W, stronger effect = lower value 1.01 | S. cerevisiae deletion strains, locus YMR205C, strain PFK2, stronger effect = lower value 0.978 | S. cerevisiae deletion strains, locus YMR223W, strain ubp8, stronger effect = lower value 1.04 | S. cerevisiae deletion strains, locus YMR263W, strain SAP30, stronger effect = lower value 0.99 | S. cerevisiae deletion strains, locus YNL067W, strain RPL9B, stronger effect = lower value 0.97 | S. cerevisiae deletion strains, locus YNL071W, strain lat1, stronger effect = lower value 1.03 | S. cerevisiae deletion strains, locus YNL128W, strain TEP1, stronger effect = lower value 0.948 | S. cerevisiae deletion strains, locus YNL153C, strain GIM3, stronger effect = lower value 0.97 | S. cerevisiae deletion strains, locus YNL175C, strain NOP13, stronger effect = lower value 0.963 | S. cerevisiae deletion strains, locus YNL183C, strain NPR1, stronger effect = lower value 0.955 | S. cerevisiae deletion strains, locus YNL197C, strain WHI3, stronger effect = lower value 0.955 | S. cerevisiae deletion strains, locus YNL209W, strain ssb2, stronger effect = lower value 1.01 | S. cerevisiae deletion strains, locus YNL224C, strain SQS1, stronger effect = lower value 0.966 | S. cerevisiae deletion strains, locus YNL233W, strain BNI4, stronger effect = lower value 0.986 | S. cerevisiae deletion strains, locus YNL248C, strain rpa49, stronger effect = lower value 1.02 | S. cerevisiae deletion strains, locus YNL250W, strain rad50, stronger effect = lower value 1.01 | S. cerevisiae deletion strains, locus YNL271C, strain bni1, stronger effect = lower value 1.01 | S. cerevisiae deletion strains, locus YNL298W, strain CLA4, stronger effect = lower value 0.987 | S. cerevisiae deletion strains, locus YNL307C, strain MCK1, stronger effect = lower value 1.04 | S. cerevisiae deletion strains, locus YNL322C, strain KRE1 (second series), stronger effect = lower value 1.01 | S. cerevisiae deletion strains, locus YNL322C, strain KRE1, stronger effect = lower value 1.03 and 1 | S. cerevisiae deletion strains, locus YNR049C, strain mso1, stronger effect = lower value 1.02 | S. cerevisiae deletion strains, locus YNR052C, strain pop2, stronger effect = lower value 1.04 | S. cerevisiae deletion strains, locus YOL006C, strain TOP1, stronger effect = lower value 0.83 | S. cerevisiae deletion strains, locus YOL012C, strain htz1 1.73 | S. cerevisiae deletion strains, locus YOL147C, strain pex11, stronger effect = lower value 1.02 | S. cerevisiae deletion strains, locus YOR001W, strain rrp6, stronger effect = lower value 1.03 | S. cerevisiae deletion strains, locus YOR061W, strain CKA2, stronger effect = lower value 0.967 | S. cerevisiae deletion strains, locus YOR069W, strain VPS5, stronger effect = lower value 1.02 | S. cerevisiae deletion strains, locus YOR070C, strain gyp1, stronger effect = lower value 1.01 | S. cerevisiae deletion strains, locus YOR080W, strain dia2, stronger effect = lower value 1 | S. cerevisiae deletion strains, locus YOR083W, strain WHI5 (second series), stronger effect = lower value 0.869 | S. cerevisiae deletion strains, locus YOR083W, strain WHI5, stronger effect = lower value 1.02 | S. cerevisiae deletion strains, locus YOR106W, strain vam3, stronger effect = lower value 0.975 | S. cerevisiae deletion strains, locus YOR136W, strain idh2, stronger effect = lower value 1.03 | S. cerevisiae deletion strains, locus YOR144C, strain elg1, stronger effect = lower value 1.02 | S. cerevisiae deletion strains, locus YOR184W, strain ser1, stronger effect = lower value 1.03 | S. cerevisiae deletion strains, locus YOR231W, strain MKK1, stronger effect = lower value 0.975 | S. cerevisiae deletion strains, locus YOR265W, strain rbl2, stronger effect = lower value 1.02 | S. cerevisiae deletion strains, locus YOR270C, strain vph1, stronger effect = lower value 0.895 | S. cerevisiae deletion strains, locus YOR290C, strain snf2, stronger effect = lower value 0.995 | S. cerevisiae deletion strains, locus YOR316C, strain cot1, stronger effect = lower value 1.01 | S. cerevisiae deletion strains, locus YPL051W, strain arl3, stronger effect = lower value 1.02 | S. cerevisiae deletion strains, locus YPL055C, strain LGE1, stronger effect = lower value 0.949 | S. cerevisiae deletion strains, locus YPL078C, strain atp4, stronger effect = lower value 1.02 | S. cerevisiae deletion strains, locus YPL106C, strain sse1, stronger effect = lower value 0.944 | S. cerevisiae deletion strains, locus YPL240C, strain hsp82, stronger effect = lower value 1.02 | S. cerevisiae deletion strains, locus YPL241C, strain CIN2, stronger effect = lower value 1.01 and 0.975 | S. cerevisiae deletion strains, locus YPL256C, strain CLN2, stronger effect = lower value 1.02 | S. cerevisiae deletion strains, locus YPR119W, strain clb2, stronger effect = lower value 1.02 | S. cerevisiae deletion strains, locus YPR141C, strain kar3, stronger effect = lower value 1 | S. cerevisiae deletion strains, locus YPR163C, strain tif3, stronger effect = lower value 1.02 | S. cerevisiae deletion strains, locus YPR167C, strain met16, stronger effect = lower value 1.02 | S. cerevisiae deletion strains, strain wtn01, stronger effect = lower value 1.02 | S. cerevisiae strains, strain wild type, stronger effect = lower value 1
0.292 (active) and 1.01 (inactive): S. cerevisiae deletion strains, locus YMR307W, strain GAS1, stronger effect = lower value
